Data on 8 compounds can be found in ChEMBL document CHEMBL3988442, “University of Dundee, Small-Polar-MMV Screening Library” (2021).

Common to all, as to parameters: scale not given: direction of the effect not stated beside the values
The target in assay [1] is Protein translocase subunit SecA (Escherichia coli (strain K12)) (UniProt P10408). The assay can be described thus: Assay to Identify E. coli SecA ATPase Inhibitors. The class given is functional. Particulars: 30 µM.
In assay [2] the target is T1, Ubiquitin-activating enzyme e1, putative (Leishmania donovani (strain BPK282A1)) (UniProt E9BSI1).
T1 sequence (whole entry): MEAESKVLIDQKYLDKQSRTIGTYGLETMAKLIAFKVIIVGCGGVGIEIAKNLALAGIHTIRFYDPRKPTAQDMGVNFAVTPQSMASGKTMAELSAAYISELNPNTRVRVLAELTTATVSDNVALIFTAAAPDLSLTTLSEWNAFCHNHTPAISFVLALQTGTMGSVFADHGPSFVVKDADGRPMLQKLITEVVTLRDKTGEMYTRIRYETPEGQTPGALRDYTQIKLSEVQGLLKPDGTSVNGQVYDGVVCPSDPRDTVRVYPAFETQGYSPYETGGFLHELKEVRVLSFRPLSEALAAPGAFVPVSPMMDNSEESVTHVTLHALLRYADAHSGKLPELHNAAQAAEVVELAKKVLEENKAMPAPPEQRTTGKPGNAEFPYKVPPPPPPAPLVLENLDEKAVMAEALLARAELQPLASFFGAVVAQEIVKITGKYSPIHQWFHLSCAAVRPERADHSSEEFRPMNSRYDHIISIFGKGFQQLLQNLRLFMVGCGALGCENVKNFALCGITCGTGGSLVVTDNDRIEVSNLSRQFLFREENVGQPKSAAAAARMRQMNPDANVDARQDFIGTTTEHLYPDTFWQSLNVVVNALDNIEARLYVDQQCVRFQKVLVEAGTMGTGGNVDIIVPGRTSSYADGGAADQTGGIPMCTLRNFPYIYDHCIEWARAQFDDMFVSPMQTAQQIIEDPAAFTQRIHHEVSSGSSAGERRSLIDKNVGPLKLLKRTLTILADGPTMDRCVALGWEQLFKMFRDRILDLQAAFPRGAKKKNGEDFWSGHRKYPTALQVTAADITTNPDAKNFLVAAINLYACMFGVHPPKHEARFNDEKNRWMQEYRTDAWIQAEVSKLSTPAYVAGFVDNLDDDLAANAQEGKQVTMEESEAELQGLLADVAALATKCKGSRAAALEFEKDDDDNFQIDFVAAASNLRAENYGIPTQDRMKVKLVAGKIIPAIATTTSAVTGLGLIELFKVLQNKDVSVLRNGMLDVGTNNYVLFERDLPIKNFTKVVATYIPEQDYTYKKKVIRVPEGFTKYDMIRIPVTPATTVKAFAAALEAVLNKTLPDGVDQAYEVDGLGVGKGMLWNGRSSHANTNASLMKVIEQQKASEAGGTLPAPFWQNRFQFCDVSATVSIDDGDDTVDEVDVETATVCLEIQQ
Put plainly: Leishmania donovani Ubiquitin Activating Enzyme (LdE1). The class given is functional. Particulars: 30 µM.

In assay [3] the target is AMP-activated protein kinase, AMPK (Homo sapiens) (UniProt P54646+O43741+P54619+Q9UGJ0+Q9Y478+Q13131+Q9UGI9). The assay can be described thus: AMP-dependent Kinase enzyme assay. An in vitro enzyme assay that detects ADP turnover that is directly proportional to AMPK activity. This uses naive AMPK that is activated during the assay with MK-8722. Type of assay: functional. As to conditions: 30 µM.

For assay [4], the target named is Sialic acid-binding Ig-like lectin 9 (Homo sapiens) (UniProt Q9Y336). Put plainly: Hs-Siglec9 ALPHAscreen SOP 20170721. Particulars: 10 µM. For orientation: Bead proximity is the source of the signal in Alpha formats.
Chain of Sialic acid-binding Ig-like lectin 9 (Homo sapiens) (Q9Y336 whole entry): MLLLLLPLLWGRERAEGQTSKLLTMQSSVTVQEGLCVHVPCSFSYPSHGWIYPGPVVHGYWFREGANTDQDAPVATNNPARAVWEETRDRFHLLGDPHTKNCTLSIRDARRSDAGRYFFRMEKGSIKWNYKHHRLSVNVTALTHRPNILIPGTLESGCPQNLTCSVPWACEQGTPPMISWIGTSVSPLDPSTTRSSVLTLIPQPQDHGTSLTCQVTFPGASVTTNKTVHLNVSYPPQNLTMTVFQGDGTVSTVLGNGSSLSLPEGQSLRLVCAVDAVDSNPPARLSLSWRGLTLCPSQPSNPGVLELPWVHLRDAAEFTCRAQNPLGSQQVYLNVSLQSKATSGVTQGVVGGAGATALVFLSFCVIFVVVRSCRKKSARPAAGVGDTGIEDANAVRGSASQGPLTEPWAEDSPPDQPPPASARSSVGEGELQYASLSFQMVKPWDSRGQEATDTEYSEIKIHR
The subject of another assay is Trypanosoma cruzi. Put plainly: Trypanosoma cruzi phosphomannomutase and mannose-1-phosphate guanylyltransferase assay. Type of assay: functional. Particulars: 10 µM.
The target in assay [5] is T2, Arginase-2, mitochondrial (Homo sapiens) (UniProt P78540).
T2 sequence (whole entry): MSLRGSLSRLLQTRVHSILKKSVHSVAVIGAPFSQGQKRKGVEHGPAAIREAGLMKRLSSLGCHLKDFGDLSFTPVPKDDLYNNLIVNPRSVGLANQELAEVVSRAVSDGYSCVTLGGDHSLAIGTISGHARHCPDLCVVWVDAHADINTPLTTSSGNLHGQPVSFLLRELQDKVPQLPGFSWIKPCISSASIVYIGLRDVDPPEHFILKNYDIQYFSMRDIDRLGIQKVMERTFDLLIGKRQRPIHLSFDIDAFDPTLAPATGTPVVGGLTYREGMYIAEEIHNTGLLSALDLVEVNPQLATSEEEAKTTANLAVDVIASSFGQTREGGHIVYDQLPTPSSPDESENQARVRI
Put plainly: in vitro enzyme assay to detect the production of urea directly proportional to the activity of Arginase II. Also: in the data most compounds retested in dose-response had high values. The class given is functional. As to conditions: 33.3 µM.

Assay [6] has as its target T3, Proteasome subunit beta (Trypanosoma cruzi) (UniProt O96673).
T3 sequence (whole entry): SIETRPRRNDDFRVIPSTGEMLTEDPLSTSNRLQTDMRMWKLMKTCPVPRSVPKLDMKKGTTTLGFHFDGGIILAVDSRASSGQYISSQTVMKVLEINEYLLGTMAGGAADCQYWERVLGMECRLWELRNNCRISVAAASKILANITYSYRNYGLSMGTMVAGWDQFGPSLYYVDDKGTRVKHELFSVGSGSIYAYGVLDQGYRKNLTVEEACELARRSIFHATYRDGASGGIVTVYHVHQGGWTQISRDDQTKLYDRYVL
The assay can be described thus: Trypanosoma cruzi proteasome chymotrypsin-like activity (TcProtChymo) assay. Also: in the data most compounds retested in dose-response had high values. The class given is functional. As to conditions: 9.37 µM.

The species entered for another assay is Homo sapiens. Put plainly: To identify inhibition of the IFN signalling (Jak-Stat) pathway via expression of an eGFP reporter gene under the control of an IFN-stimulated response element (ISRE) containing MxA promoter. Type of assay: functional. As to conditions: 30 µM.
Assay [7] deals with T4, Tyrosyl-tRNA synthetase, putative (Trypanosoma cruzi (strain CL Brener)) (UniProt Q4DSP6).
T4 sequence (whole entry): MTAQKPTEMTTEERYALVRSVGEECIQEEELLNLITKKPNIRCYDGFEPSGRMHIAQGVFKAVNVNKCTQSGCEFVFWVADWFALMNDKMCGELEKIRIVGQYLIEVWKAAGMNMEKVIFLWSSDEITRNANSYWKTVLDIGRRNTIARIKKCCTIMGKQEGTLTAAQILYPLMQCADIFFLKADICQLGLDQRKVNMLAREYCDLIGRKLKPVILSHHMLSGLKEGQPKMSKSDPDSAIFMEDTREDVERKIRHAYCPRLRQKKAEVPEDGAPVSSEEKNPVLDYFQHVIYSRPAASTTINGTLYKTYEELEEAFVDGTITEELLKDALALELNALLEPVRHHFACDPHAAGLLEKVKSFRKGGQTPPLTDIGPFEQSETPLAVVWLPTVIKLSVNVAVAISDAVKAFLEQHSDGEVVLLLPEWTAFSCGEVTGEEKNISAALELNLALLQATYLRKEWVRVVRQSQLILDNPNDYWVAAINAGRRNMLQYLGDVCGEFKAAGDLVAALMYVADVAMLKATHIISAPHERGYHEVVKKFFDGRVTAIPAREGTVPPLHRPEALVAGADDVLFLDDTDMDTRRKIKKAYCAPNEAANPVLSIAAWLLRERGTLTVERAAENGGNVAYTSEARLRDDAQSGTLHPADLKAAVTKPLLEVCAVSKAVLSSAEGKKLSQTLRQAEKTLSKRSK
The assay can be described thus: Trypanosoma cruzi tyrosyl tRNA synthetase (TcYRS) _High Tyrosine SOP. Also: in the data most compounds retested in dose-response had high values. Type of assay: functional. As to conditions: 30 µM.

The target of assay [8] is T4, Tyrosyl-tRNA synthetase, putative (Trypanosoma cruzi (strain CL Brener)). Put plainly: Trypanosoma cruzi tyrosyl tRNA synthetase (TcYRS) SOP. Type of assay: functional. As to conditions: 30 µM.
Assay [9] concerns the target Chromo domain-containing protein 1 (Saccharomyces cerevisiae (strain ATCC 204508 / S288c) (Baker's yeast)) (UniProt P32657). The assay can be described thus: ScCHD-1 Enzyme Inhibition Assay. Also: in the data most compounds retested in dose-response had high values. Type of assay: functional. Particulars: 30 µM.

For some of these results: Entries with a potency or affinity are not part of this list.

Chain of Protein translocase subunit SecA (Escherichia coli (strain K12)) (P10408 whole entry): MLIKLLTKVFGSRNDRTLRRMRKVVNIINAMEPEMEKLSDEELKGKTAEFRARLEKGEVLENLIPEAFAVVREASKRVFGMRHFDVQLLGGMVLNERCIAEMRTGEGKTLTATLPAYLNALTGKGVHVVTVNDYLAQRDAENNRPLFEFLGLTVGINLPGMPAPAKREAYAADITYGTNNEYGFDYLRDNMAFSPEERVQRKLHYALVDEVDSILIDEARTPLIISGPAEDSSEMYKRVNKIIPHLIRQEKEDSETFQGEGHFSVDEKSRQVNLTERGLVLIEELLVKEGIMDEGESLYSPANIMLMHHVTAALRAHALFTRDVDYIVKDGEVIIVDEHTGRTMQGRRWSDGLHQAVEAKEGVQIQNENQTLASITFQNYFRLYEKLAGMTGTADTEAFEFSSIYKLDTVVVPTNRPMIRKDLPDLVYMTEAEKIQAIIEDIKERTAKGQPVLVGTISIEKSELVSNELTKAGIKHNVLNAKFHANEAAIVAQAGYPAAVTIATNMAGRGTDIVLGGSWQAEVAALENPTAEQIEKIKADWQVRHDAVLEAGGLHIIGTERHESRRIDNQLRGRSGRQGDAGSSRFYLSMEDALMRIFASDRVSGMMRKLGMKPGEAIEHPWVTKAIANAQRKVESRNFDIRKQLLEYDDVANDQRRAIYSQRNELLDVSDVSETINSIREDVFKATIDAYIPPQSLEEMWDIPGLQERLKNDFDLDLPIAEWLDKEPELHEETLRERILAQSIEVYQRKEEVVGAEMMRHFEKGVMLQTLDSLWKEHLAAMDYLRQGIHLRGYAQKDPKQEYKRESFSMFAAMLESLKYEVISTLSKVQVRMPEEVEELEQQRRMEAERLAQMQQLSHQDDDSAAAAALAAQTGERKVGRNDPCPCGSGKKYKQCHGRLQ
Chain of Chromo domain-containing protein 1 (Saccharomyces cerevisiae (strain ATCC 204508 / S288c) (Baker's yeast)) (P32657 whole entry, the tested form may be a part): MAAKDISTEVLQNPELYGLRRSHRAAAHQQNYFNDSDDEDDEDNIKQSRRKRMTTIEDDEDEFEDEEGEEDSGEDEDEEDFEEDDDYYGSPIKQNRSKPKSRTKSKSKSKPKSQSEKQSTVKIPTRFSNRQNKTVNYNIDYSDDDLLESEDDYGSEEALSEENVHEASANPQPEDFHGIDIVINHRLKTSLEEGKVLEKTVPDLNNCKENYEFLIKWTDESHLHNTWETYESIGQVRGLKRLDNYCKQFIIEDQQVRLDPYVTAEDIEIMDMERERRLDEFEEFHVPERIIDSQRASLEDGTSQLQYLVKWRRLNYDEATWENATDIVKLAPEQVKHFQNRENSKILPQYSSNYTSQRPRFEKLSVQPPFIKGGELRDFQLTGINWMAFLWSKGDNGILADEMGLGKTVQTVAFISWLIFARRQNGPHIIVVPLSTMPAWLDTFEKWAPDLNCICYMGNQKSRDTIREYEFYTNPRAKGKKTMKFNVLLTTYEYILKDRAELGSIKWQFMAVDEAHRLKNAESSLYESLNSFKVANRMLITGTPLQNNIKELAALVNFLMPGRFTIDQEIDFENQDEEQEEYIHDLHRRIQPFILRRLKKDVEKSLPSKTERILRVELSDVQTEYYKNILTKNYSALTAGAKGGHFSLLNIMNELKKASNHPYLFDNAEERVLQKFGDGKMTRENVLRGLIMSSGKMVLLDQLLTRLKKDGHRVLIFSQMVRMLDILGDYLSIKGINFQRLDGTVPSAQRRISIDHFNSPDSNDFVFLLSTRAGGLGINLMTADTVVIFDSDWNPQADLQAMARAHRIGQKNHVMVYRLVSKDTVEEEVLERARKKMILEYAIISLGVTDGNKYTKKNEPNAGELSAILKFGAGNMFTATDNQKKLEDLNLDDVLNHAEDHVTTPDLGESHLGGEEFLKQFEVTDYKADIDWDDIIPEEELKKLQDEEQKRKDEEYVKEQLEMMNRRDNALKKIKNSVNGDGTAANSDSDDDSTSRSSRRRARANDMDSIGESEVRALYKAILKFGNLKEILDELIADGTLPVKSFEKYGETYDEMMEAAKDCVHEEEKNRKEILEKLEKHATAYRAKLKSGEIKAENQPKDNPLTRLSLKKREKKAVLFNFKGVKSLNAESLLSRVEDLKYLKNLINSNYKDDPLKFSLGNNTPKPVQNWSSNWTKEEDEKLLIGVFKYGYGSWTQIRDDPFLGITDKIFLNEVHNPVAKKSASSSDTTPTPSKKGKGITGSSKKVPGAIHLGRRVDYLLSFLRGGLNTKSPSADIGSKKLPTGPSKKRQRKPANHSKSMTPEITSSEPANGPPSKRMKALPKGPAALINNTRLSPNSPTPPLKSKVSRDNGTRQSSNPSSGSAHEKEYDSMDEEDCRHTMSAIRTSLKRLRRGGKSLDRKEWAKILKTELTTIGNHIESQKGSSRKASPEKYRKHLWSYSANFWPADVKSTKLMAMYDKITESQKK

For `Cc1cccc(COC[C@H]2CC[C@H]3[C@H](CCN3C(=O)CC3CC3)O2)n1`, the Percent Effect was -5.92% in assay [1]; 10.7% in assay [2]; 7.31% in [3]; -1.34% in assay [4]; -1.57% in the assay on Trypanosoma cruzi; 5.36% in assay [5]. The Percent Effect is 6.96% in assay [6]; 15.9% in the assay filed under Homo sapiens; 7.45% in [7]; 19.2% in assay [8]; -5.1% in [9].

For `CC(NC(=O)NCc1cc[nH]n1)c1ccc2c(c1)CCC(=O)N2` (stereo not drawn), the Percent Effect in assay [1] is -3.48%; in [2] it was 13%; in assay [3], -2.39%; in assay [4], 10.7%; in the assay on Trypanosoma cruzi, 5.43%; in [5], 0.712%. The Percent Effect in assay [6] is 4.9%; in the assay filed under Homo sapiens, 4.17%; in assay [7], 4.85%; in assay [8], 21.9%; in assay [9], -9.64%.

As for `Cc1cc(C)n(CC2CN(CCOc3cccc(C#N)c3)CCO2)n1` (stereo not drawn), the Percent Effect is -6.03% in assay [1]; 13.2% in assay [2]; -3.15% in assay [3]; -7.82% in [4]; -1.21% in the assay on Trypanosoma cruzi; -0.719% in [5]. In addition, the Percent Effect in assay [6] is 1.44%; in the assay listed under Homo sapiens, 6.94%; in assay [7], 7.39%; in [8], -6.17%; in assay [9], -0.144%.

Consider `Cn1cccc1C(=O)Nc1cc(F)ccc1OCC1CCCO1` (stereo not drawn), for which the Percent Effect in assay [1] is -2.17%; in [2], -2.6%; in [3], 2.66%; in assay [4], 13.6%; with Trypanosoma cruzi, 6.74%; in [5], 2.85%. The Percent Effect is 0.507% in assay [6]; 4.16% in the assay listed under Homo sapiens; -5.83% in assay [7]; 0% in [8]; -1.65% in assay [9].

For the compound `O=C(Cc1ccccc1F)N1CCN(C(=O)c2ccoc2)CC1`, the Percent Effect in assay [1] is -1.97%; in assay [2], 7.89%; in assay [3], 7.43%; in assay [4] it was -1.79%; in the assay with Trypanosoma cruzi, -2.04%; in assay [5] it was -23.7%. Moreover, the Percent Effect was 22.5% in assay [6]; -4.65% in the assay listed under Homo sapiens; 9.57% in [7]; 18.2% in [8]; -2.49% in assay [9].

With `Cc1noc([C@@]23CCO[C@@H]2CCN(CC2CCOCC2)C3)n1`, the Percent Effect in assay [1] is 2.95%; in [2] it was 8%; in [3] it was 7.01%; in assay [4], 4.21%; in the assay on Trypanosoma cruzi it was -6.76%; in assay [5] it was -51.4%. Moreover, the Percent Effect was 9.91% in assay [6]; 2.92% in the assay filed under Homo sapiens; 8.33% in [7]; 20% in [8]; -7.02% in [9].

Consider `Cn1cc(CN2CCc3nc(-c4ccccn4)nc(O)c3C2)cn1`, for which the Percent Effect in [1] is -7.26%; in assay [2] it was 2.67%; in [3], -8.66%; in assay [4] it was 8.08%; with Trypanosoma cruzi it was 6.69%; in assay [5] it was -3.96%. The Percent Effect in assay [6] was -0.617%; in the assay listed under Homo sapiens it was -0.651%; in assay [7], 10.6%; in assay [8] it was 29.5%; in assay [9], -10.9%.

Regarding `COc1ccc(CN2CCC3(CC(=O)N(c4cncnc4)C3)C2)cc1` (stereo not drawn), the Percent Effect is -1.48% in assay [1]; 16.2% in assay [2]; 5.08% in assay [3]; -9.74% in assay [4]; -3.81% in the assay on Trypanosoma cruzi; -7.33% in assay [5]. Moreover, the Percent Effect in assay [6] was 12.9%; in the assay listed under Homo sapiens, 5.2%; in assay [7], 1.08%; in assay [8] it was 7.69%; in assay [9] it was -3.32%.
